An excerpt weighted towards active compounds, which were near 7.7% of everything screened.
Giardia FBPA inh: inhibitors of Giardia lamblia fructose-1,6-bisphosphate aldolase; A8B2U2; purified Giardia FBPA; Potency, µM (series often up to 59.6 µM), inactives show at the highest dose activity, negative = inhibition, most hits filed as inhibitors; 290,000 compounds, 0.71% hits; also: potency is read from the fitted curve at half-maximal effect; nearly all actives have a fitted effect of over 55% in size
Target sequence (A8B2U2 whole entry, looked up): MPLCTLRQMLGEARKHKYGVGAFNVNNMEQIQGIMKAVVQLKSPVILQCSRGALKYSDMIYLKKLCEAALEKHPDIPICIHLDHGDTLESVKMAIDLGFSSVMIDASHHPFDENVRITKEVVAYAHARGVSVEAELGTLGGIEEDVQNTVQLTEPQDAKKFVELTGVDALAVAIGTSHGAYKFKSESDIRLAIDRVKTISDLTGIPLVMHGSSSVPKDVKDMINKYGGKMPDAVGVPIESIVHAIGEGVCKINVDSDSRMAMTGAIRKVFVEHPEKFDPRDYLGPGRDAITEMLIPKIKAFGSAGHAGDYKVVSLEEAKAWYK
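Giardia FBPA (40 nM reagent) was preincubated 10 min at RT with compound (up to 57.5 uM final), then substrate plus GAPDH/TPI/NAD/arsenate coupling system with diaphorase/resazurin was added; resorufin fluorescence (525/598 nm) was read after 20 min.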
FMDV inh: blocks foot and mouth disease virus; FMDV antiviral cell-based qHTS; Potency, µM (highest dose often 57.9 µM), without a hit: at the top dose activity change, negative = inhibition, hits mostly inhibitors; 410,000 compounds, 1.2% hits; AID 1159524; calls by dose curve; tested in HEK293T cells; also: read-out not given here; potency is read from the fitted curve at half-maximal effect; nearly all actives have a fitted effect of over 45% in size
HCMV antiviral: human cytomegalovirus inhibition. 410,000 compounds, 4.5% hits. activity change, negative = inhibition, % at 57.5 µM. HFF cells, HCMV-luciferase reporter, 72 h; hits give low values; in the data active = activity change below about -60%; inconclusive = no clear call, values can overlap the other calls; inactive = above about -39%
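HFF cells seeded 16 h at 37C, treated with compounds, infected with luciferase-reporter HCMV at MOI 1 PFU/cell; luciferase read at 72 h post infection, normalized to buffer-only and Salinomycin controls.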
Sm TGR block: inhibitors of Schistosoma mansoni thioredoxin glutathione reductase; Q962Y6; purified TGR, DTNB reduction, TNB absorbance 405 nm; Potency, µM (top dose mostly 114 µM), for inactives: top-dose activity change, negative = inhibition, actives largely listed as inhibitors; 360,000 compounds, 3% hits; AID 485364; also: potency is read from the fitted curve at half-maximal effect; nearly all actives have a fitted effect of over 60% in size
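First, TGR (20 nM dispensed) and NADPH were mixed with compound. Second, a 15 min room-temperature incubation followed. Third, further NADPH and then DTNB were added to start the reaction. Finally, TNB absorbance was monitored kinetically.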
TbPYK inhibitor: T. brucei pyruvate kinase inhibition. Q57TT1. TbPYK enzyme, Kinase-Glo Plus ATP luminescence, 45 min. Potency, µM (highest dose often 76.8 µM), for the others: at the highest dose activity, negative = inhibition, most hits filed as inhibitors. 410,000 compounds, 0.12% hits. AID 624173; also: potency is read from the fitted curve at half-maximal effect; nearly all actives have a fitted effect of over 50% in size
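Readout: single end-point luminescence (Kinase-Glo Plus, 10 min). Reaction conditions were TbPYK/substrate plus 130 uM ADP, 45 min at RT, pH 7.2 TEA buffer. No-enzyme wells served as controls, and data were normalized before concentration-response fitting.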
RE007 growth inh: less growth of the S. pombe RE007 Vpr strain; S. pombe RE007 Vpr strain, BacTiter-Glo ATP luminescence, 24 h; Potency, µM (doses to about 92.2 µM), without a hit: top-dose activity change, negative = less growth, most hits filed as inhibitors; 360,000 compounds, 0.21% hits; AID 651644; active = well fitted falling curve with a large enough effect; inconclusive = small, poorly fitted or top-dose-only effect; inactive = no such curve, though single readings can be large or run the other way; also: potency is read from the fitted curve at half-maximal effect; nearly all actives have a fitted effect of over 50% in size
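Fission yeast RE007 carrying one integrated HIV-1 vpr copy, seeded at OD 0.01 in PMG+AL medium with 23 nL pinned compound. Grown 24 h at 30 degrees; viability read by BacTiter-Glo luminescence after 5 min.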
The depositor's hits bear a star; u = inconclusive; x = no result shown; [ ] = remark or other dose. Unless noted, calls follow the shape of the dose curve; as a rule, active = well fitted curve in the direction sought with a large enough effect; inconclusive = small, poorly fitted or top-dose-only effect, or another doubt; inactive = no such curve, though single readings can be large; an effect the other way counts as inactive or inconclusive. % is scaled to controls: 0 for no effect and ±100 for the full control effect.

SMILES | Giardia FBPA inh | FMDV inh | HCMV antiviral | Sm TGR block | TbPYK inhibitor | RE007 growth inh
CCC(C(=O)Nc1ccc(C(=O)OC)cc1)n1c(=O)c(-c2ccccc2NC(C)=O)nc2ccccc21 (stereo not given) | x | -12% | -35 | -6% | 2% | x
COc1ccc(S(=O)(=O)N2CCC(C(=O)N[C@H](C(=O)NC3CCCC3)C(C)C)CC2)cc1 | x | 27% | -22 | 89µM* | -7% | 5%
COc1ccc2c3c([nH]c2c1)[C@@H](CO)N(Cc1ccccc1)CC31CN(C(=O)Cc2ccccc2)C1 | x | x | 0 | x | x | x
CC1=C/C(=C\C=C(C#N)C#N)N(C)c2ccccc21 | -5% | -14% | -81* | 10% | -4% | 2%
Cc1ccc(-c2nnc3c(C(F)(F)F)nc4ccccc4n23)cc1 | 4% | -15% | -24 | -3% | 6% | 16%
O=C(c1ccco1)N1CCC2(CC1)CCN(c1ccccn1)CC2 | -2% | -27% | x | x | 6% | x
CCCN(CC(=O)Nc1ccccc1C)C(=O)C1CC(=O)N(Cc2ccccc2)C1 (stereo not given) | x | 16% | -98* | -11% | 4% | 5%
C#CCNC(=O)C1=C[C@@H](C(C)(C)C)C[C@@H](OCc2ccc(CO)cc2)O1 | -9% | -23% | -12 | 35µM* | 4% | 4%
Cc1ccc(NC(=O)c2cc(Cl)nc3ccccc23)cc1 | -4% | -15% | -16 | 8% | x | -8%[3.69 µM]
Cc1occc1-c1nnc(SCC(=O)c2ccc(Cl)cc2)n1CC1CCCO1 (stereo not given) | -10% | 4% | 13 | 20µM* | -20% | 8%
CC(=O)c1cc(O)c2ccccc2c1O | u | -18% | 85 | 8.9µM* | -14% | -13%
COc1ccc(C(=O)Nc2ccc3[nH]ccc3c2)cc1 | x | 8.9µM* | 42 | x | -9% | u
C[C@@H]1C=CC(=O)O[C@@H]1c1ccc(Cl)cc1 | 2% | 28µM* | -92* | -22% | 3% | -29%
CC(C)c1c(C(=O)NCC(C)(C)N2CCOCC2)cnn1-c1nccc(-c2cccs2)n1 | x | -1% | x | x | x | x
Cc1nc2ccccc2n1CCc1nc2c3ccccc3nc(SCC(=O)NCc3ccco3)n2n1 | -7% | u | -62* | u | 5% | -3%
O=C(CSc1n[nH]c(=O)[nH]c1=O)c1ccccc1 | -27% | -16% | -67* | -1% | -18% | -1%
O=C(Nc1nc(-c2ccc(-c3ccccc3)cc2)cs1)C1=COCCO1 | 9% | -5% | -64* | -14% | -5% | -13%
COc1ccccc1-n1c(=O)oc2ccc(Cl)cc2c1=O | -4% | 0% | -95* | 6% | -6% | u
Cn1nc(C(=O)NCCN2Cc3ccccc3OC(c3ccsc3)C2)c2ccccc2c1=O (stereo not given) | x | -5% | x | x | x | x
O=C(/C(=C/c1ccc(Cl)cc1)c1nc2ccccc2[nH]1)c1ccccc1 | -1% | u | -96* | 7% | 3% | -4%
Cc1cccc(-c2noc(CCCC(=O)NCc3ccco3)n2)c1 | x | -15% | -12 | -2% | -1% | x
Cc1cc(C)c2oc(C(=O)Nc3c(C)n(C)n(-c4ccccc4)c3=O)cc(=O)c2c1 | x | -22% | -1 | 8% | -4% | x
COc1cccc(N2CCN(C(=O)c3ccc(CS(=O)c4cccc(Cl)c4)o3)CC2)c1 (stereo not given) | x | -22% | -69* | -32% | -1% | x
Cc1ccc(S(=O)(=O)N2CCN(Cc3ccccc3)CC2)c(C)c1N(C)S(=O)(=O)c1ccccc1 | 1% | -28% | -81* | 10% | 0% | 3%
CCOC(=O)C1=CCN(S(=O)(=O)c2cccc(Cl)c2)C1c1cccc(Cl)c1 (stereo not given) | x | x | -21 | x | x | x
SMILES | Giardia FBPA inh | FMDV inh | HCMV antiviral | Sm TGR block | TbPYK inhibitor | RE007 growth inh
CC(C)CNC(=O)Cn1c(=O)c2c(ncn2CC(C)C)n(Cc2ccccc2)c1=O | 3% | 18% | -67* | -3% | -10% | 5%
COc1cc2c(cc1NC(=O)c1cccc([N+](=O)[O-])c1C)oc1ccccc12 | 2% | 20% | -8 | 3% | -1% | -5%
COc1cc(-c2c(OC)cccc2OC)cc2c1OCCN(C(=O)CCC(=O)c1ccc(F)cc1)C2 | x | -7% | x | x | x | x
CCOc1cc(C=C(C#N)C#N)ccc1Oc1ccc([N+](=O)[O-])cn1 | u | -36% | 11 | x | -6% | -13%
Cc1ccc(NC(=O)/C=C/c2ccco2)nc1 | -11% | 0% | -63* | -17% | 0% | 37%
CC(=O)Nc1ccc(S(=O)(=O)c2cc(O)ccc2O)cc1 | -15% | 36% | -6 | 6.3µM* | -15% | 9%
COC(=O)c1cc2c(c3c4cc(OC)ccc4n(S(=O)(=O)c4ccc(F)cc4)c13)C(=O)N(Cc1ccccc1)C2 | x | x | -19 | x | x | x
COc1ccc(C(=O)Nc2ccc3nc(N4CCC(C)CC4)cc(C)c3c2)cc1 | x | 32µM* | -28 | -17% | 4% | x
COc1ccccc1N1CCN(C(=O)CSc2nc3ccccc3nc2Cc2ccccc2)CC1 | x | u | -11 | -2% | 0% | x
Cc1ccc(-c2cc(C(=O)Nc3ccc(SC(F)F)cc3)no2)cc1F | x | 13% | -9 | -18% | -9% | x
Cc1nnc(NC(=O)C(=O)c2cc(C)n(-c3ccc(C)c(C)c3)c2C)s1 | x | 6% | -8 | -3% | 3% | x
Fc1ccc(Nc2cc3[nH]c(-c4ccccc4)cc3cn2)cc1 | x | x | -6 | x | x | x
C=CCCC1CN(Cc2ccc(OC)cc2)S(=O)(=O)c2c(cccc2N2CCCC2)O1 (stereo not given) | x | x | -28 | x | x | x
CC1CC(NC(=O)/C=C/C(=O)O)CC(C)(C)C1 (stereo not given) | 6% | 9% | 2 | -2% | 7% | 2%
CCOc1ccc(-c2nc(C#N)c(N3CCN(CC)CC3)o2)cc1 | -1% | -26% | -17 | 0% | 10% | -6%
CCN(Cc1ccccc1)C(c1ccc(Cl)cc1)c1nnnn1C(C)(C)C (stereo not given) | 0% | u | -97* | 14% | 5% | 17%
CC(=O)NCCNc1nc(-c2ccccc2C)nc2ccccc12 | 1% | -3% | x | x | x | x
CC[C@H](C)[C@H](NC(=O)CNC(=O)[C@H](CCCNC(=N)N)NC(=O)[C@H](CO)NC(=O)[C@H](C)NC(=O)[C@H](Cc1ccc(O)cc1)NC(=O)[C@H](Cc1c[nH]c2ccccc12)NC(=O)[C@H](C)NC(=O)[C@@H]1CCCN1C(=O)[C@H](CC(N)=O)NC(=O)[C@@H](NC(=O)[C@H](CC(=O)O)NC(=O)[C@@H]1CCCN1C(=O)[C@@H](NC(=O)[C@H](CCCNC(=N)N)NC(=O)[C@@H](NC(=O)[C@H](CCC(=O)O)NC(=O)[C@H](CCSC)NC(=O)[C@H](CO)NC(=O)[C@H](Cc1cnc[nH]1)NC(=O)[C@H](CCCNC(=N)N)NC(=O)[C@H](Cc1cnc[nH]1)NC(=O)[C@@H](NC(=O)[C@H](CCCNC(=N)N)NC(=O)[C@@H](N)CO)[C@@H](C)O)[C@@H](C)CC)[C@@H](C)O)[C@@H](C)CC)C(=O)N[C@@H](CCCNC(=N)N)C(=O)N1CCC[C@H]1C(=O)N[C@H](C(=O)NCC(=O)N[C@@H](CCCNC(=N)N)C(=O)N[C@@H](Cc1ccccc1)C(N)=O)C(C)C | 3% | x | x | x | x | x
C=CCNC(=S)NNC(=O)c1cccn(Cc2ccc(Cl)cc2Cl)c1=O | 8% | u | -15 | 6% | 11µM* | -4%
CN(Cc1ccco1)c1ncnc2ccc(-c3ccc4c(ccn4C)c3)cc12 | x | -27% | -99* | -8% | 3% | x
